RE007 growth inh: less growth of the S. pombe RE007 Vpr strain. S. pombe RE007 Vpr strain, BacTiter-Glo ATP luminescence, 24 h. Potency, µM (series often up to 92.2 µM), without a hit: at the top dose activity change, negative = less growth, most hits filed as inhibitors. actives 0.21% (n = 360,000). AID 651644; active means well fitted falling curve with a large enough effect; inconclusive means small, poorly fitted or top-dose-only effect; inactive means no such curve, though single readings can be large or run the other way; further: potency means the concentration at half of the fitted maximal effect; on the % scale 0 is the no-effect control and ±100 the full control effect; nearly all actives have a fitted effect of over 50% in size
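Fission yeast RE007 carrying one integrated HIV-1 vpr copy, seeded at OD 0.01 in PMG+AL medium with 23 nL pinned compound. Grown 24 h at 30 degrees; viability read by BacTiter-Glo luminescence after 5 min.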
Tb PYK inh: inhibitors of Trypanosoma brucei pyruvate kinase; TbPYK enzyme, Kinase-Glo Plus ATP luminescence, 45 min; Potency, µM (top dose mostly 76.8 µM), for inactives: at the highest dose activity, negative = inhibition, usual class: inhibitors; Q57TT1; actives 0.12% (n = 410,000); further: potency means the concentration at half of the fitted maximal effect; on the % scale 0 is the no-effect control and ±100 the full control effect; nearly all actives have a fitted effect of over 50% in size
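Activity of T. brucei pyruvate kinase was followed by Kinase-Glo Plus luminescence after the enzyme reacted 45 min at room temperature with 130 uM ADP (final) and substrate. Test compounds were added before ADP at multiple concentrations.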
Shiga toxin inh: blocks Shiga toxin action in Vero cells. Vero cells, Shiga toxin protein synthesis inhibition reporter. inhibition, % at 38.7 µM. actives 9.2% (n = 290,000); in the data active means inhibition mostly above about 28%, no sharp cut-off; inactive means mostly below about 43%; further: 0% is about no effect
CHX counter: affects cycloheximide protein synthesis inhibition readout, counter-screen; cell reporter, cycloheximide protein synthesis inhibition counterscreen; max response, %; actives 12% (n = 300,000); AID 2314; in the data active means max response mostly above about 13%, no sharp cut-off; inactive means mostly below about 14%; further: read at 38.3 µM for the half of the compounds with a filed dose; 0% is about no effect
Giardia FBPA inh: inhibitors of Giardia lamblia fructose-1,6-bisphosphate aldolase. A8B2U2. purified Giardia FBPA. Potency, µM (series often up to 59.6 µM), for inactives: at the top dose activity, negative = inhibition, usual class: inhibitors. actives 0.71% (n = 290,000); further: potency means the concentration at half of the fitted maximal effect; on the % scale 0 is the no-effect control and ±100 the full control effect; nearly all actives have a fitted effect of over 55% in size
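Giardia FBPA (40 nM reagent) was preincubated 10 min at RT with compound (up to 57.5 uM final), then substrate plus GAPDH/TPI/NAD/arsenate coupling system with diaphorase/resazurin was added; resorufin fluorescence (525/598 nm) was read after 20 min.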
LmPK inhibitor: blocks Leishmania mexicana pyruvate kinase activity | Potency, µM (top dose mostly 57.5 µM), for inactives: at the top dose activity change, negative = inhibition, hits mostly inhibitors | actives 0.37% (n = 290,000) | AID 1721 | purified LmPK, Kinase-Glo ATP luminescence, 1 h; further: potency means the concentration at half of the fitted maximal effect; on the % scale 0 is the no-effect control and ±100 the full control effect
Target sequence (Q27686 whole entry, looked up): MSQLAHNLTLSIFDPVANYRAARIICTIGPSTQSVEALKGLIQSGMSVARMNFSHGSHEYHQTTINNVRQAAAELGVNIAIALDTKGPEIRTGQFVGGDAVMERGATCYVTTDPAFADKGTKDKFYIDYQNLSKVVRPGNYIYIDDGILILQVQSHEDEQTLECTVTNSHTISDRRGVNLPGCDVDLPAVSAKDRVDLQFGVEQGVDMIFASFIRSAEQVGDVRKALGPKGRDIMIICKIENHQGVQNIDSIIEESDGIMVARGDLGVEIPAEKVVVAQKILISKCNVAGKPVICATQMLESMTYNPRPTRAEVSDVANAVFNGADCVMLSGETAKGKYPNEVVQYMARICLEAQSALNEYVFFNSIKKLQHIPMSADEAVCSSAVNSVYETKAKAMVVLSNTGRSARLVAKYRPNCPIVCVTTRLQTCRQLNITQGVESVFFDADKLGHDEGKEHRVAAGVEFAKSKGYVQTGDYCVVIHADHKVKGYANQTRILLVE
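Pyruvate kinase activity monitored as ATP production (luciferase luminescence). Conditions: 0.1 nM enzyme, 0.5 mM PEP, 0.1 mM ADP, 1 h, RT; normalized against uninhibited and no-enzyme wells.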
Starred values were filed as active, the others as inactive; ? = inconclusive; · = not tested or not shown; + = active, no number; [ ] = remark or other dose. The sample as a whole holds a higher share of hits than the screen did. Unless noted, the call rests on the fitted dose curve; in most records, active means well fitted curve in the direction sought with a large enough effect; inconclusive means small, poorly fitted or top-dose-only effect, or another doubt; inactive means no such curve, though single readings can be large; an effect the other way counts as inactive or inconclusive.

SMILES	RE007 growth inh	Tb PYK inh	Shiga toxin inh	CHX counter	Giardia FBPA inh	LmPK inhibitor
COc1cccc([C@@H]2Oc3ccc(Br)cc3C(=O)[C@H]2O)c1	·	·	·	·	-2.1%	·
O=C(Nc1ccccc1)C1C2/C=C\CCCCC21 (configuration not stated)	-26.5%	-0.5%	43.4*	19.3*	0.8%	3.5%
CCn1nc(-c2ccccc2)nc2c(=O)n(C)c(=O)nc1-2	25.1µM*	-4.7%	48.3*	42.8*	?	1.0%
COc1ccc(NC(=O)CN2CCN(CC#N)CC2)cc1	0.8%	3.8%	·	-2.2	-12.4%	-5.3%
O=C(NCC1CCCO1)c1ccc(C(=O)NCC2CCCO2)cc1 (configuration not stated)	-11.9%	-10.3%	-1.1	-1.7	6.9%	-3.2%
COc1ccccc1N1CCN(S(=O)(=O)CCNC(=O)COc2ccc(C(C)C)cc2)CC1	·	1.4%	·	·	·	·
CCc1cccc(NC(=O)c2cc3c(=O)n(Cc4ccc(OC)cc4)ccc3nc2C)c1	·	-6.9%	·	·	·	·
CC(CC(=O)Nc1ccc2c(c1)OCO2)c1ccccc1 (configuration not stated)	-24.4%	-2.1%	57.1	15.0*	-0.8%	-0.3%
Cc1cccc(Nc2nnc(SCC(=O)Nc3cccnc3Cl)s2)c1	-1.7%	2.2%	25.0	27.0*	-0.2%	-6.2%
Cc1cc(NC(=O)CCC(=O)N(CC(=O)NC2CCCC2)c2cccc(F)c2)no1	0.8%	2.9%	-13.8	0.6	4.0%	-0.1%
COc1cc(-c2nc(Cc3ccccc3Cl)no2)cc(OC)c1OC	4.0%	-12.0%	-3.0	-4.5	-0.9%	1.8%
Cc1ccccc1OCC(=O)Nc1cccc(N(C)S(C)(=O)=O)c1	4.7%	2.8%	+	15.0*	-4.2%	-8.0%
COC1CCN(C(=O)C2CCC(=O)N(CCc3cccc(F)c3)C2)CC1 (configuration not stated)	9.8%	-1.0%	22.7	28.3*	·	-8.8%
COc1ccc(CNc2nc(-c3ccccc3OC)nc3ccccc23)c(OC)c1	·	·	·	·	1.0%	·
CCc1ccc(C(=O)/C=C/Nc2ccc(S(=O)(=O)Nc3onc(C)c3C)cc2)cc1	-1.2%	-6.1%	91.6*	49.9*	14.8%	-0.2%
CC(NC(=O)c1cccc2c1Oc1ccccc1S2)C(=O)O (configuration not stated)	13.2%	-8.5%	·	·	·	·
O=C(CN1C(=O)NC2(CCc3ccccc32)C1=O)c1ccc(F)cc1 (configuration not stated)	-3.6%	-6.7%	·	·	·	·
CCOC(=O)c1ccccc1NC(=O)CSc1nccn1Cc1ccco1	·	-13.9%	·	·	·	·
CC(=O)Oc1ccccc1/C=C/c1ccc2ccccc2[n+]1C	-9.3%	-7.2%	107.4*	42.8*	-10.0%	-1.8%
CCOCCCNC(=O)c1ccc(OC(C)=O)cc1	-9.3%	-0.8%	-7.4	1.0	5.6%	-6.1%
Cc1cccc(/C(N)=N/OC(=O)c2cccnc2)c1	-14.9%	1.7%	103.4*	33.2*	0.8%	22.4µM*
COc1ccc(-c2cc(C(=O)Nc3c(F)cc(F)cc3Br)no2)cc1	8.3%	0.3%	67.3*	15.6*	-3.1%	4.8%
O=C(Nc1ccc2oc(-c3ccccc3)nc2c1)c1cccnc1	-5.3%	-11.1%	54.0*	38.5*	-0.4%	2.4%
COc1ccc(Cl)cc1NC(=O)CSC1=Nc2ccccc2C2=NC(CC(=O)NCc3ccc4c(c3)OCO4)C(=O)N12 (configuration not stated)	·	1.2%	·	·	·	·
COc1ccc(-c2cc3nc4n(c(=O)c3s2)CCC4)cc1	-12.4%	-2.6%	90.5*	33.0*	0.6%	7.08µM*
SMILES	RE007 growth inh	Tb PYK inh	Shiga toxin inh	CHX counter	Giardia FBPA inh	LmPK inhibitor
CN1CCc2c1nc1ccccc1c2N (tested in a mixture with another compound)	0.0%	1.2%	-2.4	4.9	-10.6%	3.9%
CC(C)CNC(=O)c1ccc(NC(=O)c2cccs2)cc1	·	-2.0%	62.2*	26.8*	4.7%	-8.4%
Cc1ccc(CN2CCc3nc(N4CCN(c5ccccc5F)CC4)ncc3C2)s1	·	0.6%	·	·	·	·
CCCn1c(SCc2nc(-c3ccccc3C)no2)nnc1-c1ccc(Cl)cc1	·	-0.7%	·	·	·	·
CCNc1nc(N)nc(Oc2ccc(C(=O)OC)cc2)n1	13.7%	-12.6%	73.6*	26.2*	7.7%	-13.3%
O=C(CSc1ccccn1)c1ccc2c(c1)OCO2	-14.6%	-3.3%	38.9*	37.2*	-1.0%	?
Cc1ccccc1NC(=O)c1ccc2nccnc2c1	4.1%	0.0%	24.0	9.0	6.6%	-1.4%
Fc1ccccc1-n1ncc2c1ncn1nc(Cc3ccccc3)nc21	·	20.1%	·	·	·	·
Cc1cccc(N2CCN(C(=O)CCNS(=O)(=O)c3cccs3)CC2C)c1 (configuration not stated)	7.1%	3.7%	65.5*	15.6*	-2.6%	-3.0%
c1ccc(-c2noc(CC3CCCCC3)n2)cc1	-11.2%	-0.7%	47.8*	31.0*	2.5%	-4.6%
Cc1ccc(N2CCN(S(=O)(=O)c3ccc(Cl)s3)CC2C)cc1 (configuration not stated)	4.4%	2.3%	22.0*	14.9*	·	-3.0%
CCN1C(=O)S/C(=C/c2cn(C)c3ccccc23)C1=O	-3.0%	-4.5%	43.7*	27.1*	12.7%	-6.4%
Cc1ccccc1C(=O)Nc1ccc(NC(=O)c2cccs2)cc1	·	13.1%	·	·	·	·
CCOc1ccc(NC(=O)c2cccc(NC(=O)c3ccccc3)c2)cc1	-4.1%	-2.3%	53.1*	17.2*	0.7%	-3.2%
Cc1ccc(OCC(=O)Nc2cccnc2Cl)cc1C	22.3%	2.0%	58.4*	17.8*	-1.2%	-0.9%
COc1cc(OC)cc(C(=O)O/N=C(\N)c2cccc(C)c2)c1	-15.9%	4.3%	43.9	13.0	11.6%	1.2%

Screens: PubChem BioAssay, National Center for Advancing Translational Sciences (NCATS)
